The term AC50 denotes the concentration giving half of the maximal activity seen.

Active and inactive are the calls of the source. The calls were made as follows: active = hit-call score of the fitted dose curve at least 0.9, where 1 is the maximum; inactive = score below 0.9.

Test [1] can be described thus: APR_HepG2_StressKinase_1hr: Apredica 1-hour HepG2 Assay for Stress Kinase (AID 2282906). Conditions: HepG2 stress kinase (phospho-c-Jun) imaging, actives raise or lower the signal. An outline of the steps: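 High-content imaging of phospho-c-Jun immunostaining (with Hoechst nuclear identification) after a 1 h exposure of HepG2 cells to 10 concentrations from 0.39 to 200 uM, final DMSO 0.5%. Fitted bidirectionally against DMSO.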

Test [2] can be described thus: APR_HepG2_NuclearSize_24hr: Apredica 24-hour HepG2 Assay for Nuclear Size (AID 2282907). Conditions: high-content imaging, actives raise or lower the signal. An outline of the steps:
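Read-out: nuclear diameter from Hoechst 33342 (2 ug/mL) imaging of fixed HepG2 cells, 20x, six fields/well. Compounds ran at 0.39–200 uM for 24 hr, 0.5% DMSO final. Gain or loss was fitted bidirectionally relative to the DMSO baseline.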

Test [3] is described as follows: APR_HepG2_CellLoss_24hr: Apredica 24-hour HepG2 Assay for Cell Loss (AID 2282908).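 As to AC50: fit in both directions so a hit may be cell loss or gain.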 The conditions noted are these: high-content imaging. The method in brief: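 Read-out: Hoechst 33342-stained nuclei counted by automated fluorescence imaging after formaldehyde fixation and Triton permeabilization. Ten concentrations, 0.39 to 200 uM, duplicate wells, 0.5% DMSO final. Gain or loss of signal fitted relative to DMSO baseline.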

Test [4] is described as follows: APR_HepG2_MicrotubuleCSK_24hr: Apredica 24-hour HepG2 Assay for Microtubule CSK Stabilty (AID 2282909). The conditions noted are these: HepG2 microtubule cytoskeleton imaging, actives raise or lower the signal. The method in brief: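 Read-out: alpha-tubulin immunofluorescence intensity by automated high-content imaging of fixed HepG2 cells after 24 h compound treatment. Ten concentrations, 0.39 to 200 uM, in duplicate; DMSO 0.5% v/v. Taxol positive control; DMSO-normalized bidirectional curve fitting.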

Test [5] is described as follows: APR_HepG2_MitoticArrest_24hr: Apredica 24-hour HepG2 Assay for Mitotic Arrest (AID 2282910). Conditions: high-content imaging, actives raise or lower the signal. The method in brief:
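Treatment lasted 24 hr in the human HepG2 line at 0.39–200 uM, solvent held at 0.5% DMSO. Fixed cells were stained with Hoechst 33342 and anti-phospho-histone H3, imaged at 20x, and analysed by gain- or loss-of-signal fitting against DMSO.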

A short description of test [6]: APR_HepG2_MitoMembPot_24hr: Apredica 24-hour HepG2 Assay for Mitochondrial Membrane Potential (AID 2282911). Conditions: imaging, actives raise or lower the signal. The method in brief:
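Cells are dosed for 24 hr across 0.39 to 200 uM with solvent held at 0.5% DMSO. They are then stained with 250 nM MitoTracker Red CMXRos for 30 min, fixed in 3.7% formaldehyde and imaged.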

Test [7] is described as follows: APR_HepG2_CellCycleArrest_72hr: Apredica 72-hour HepG2 Assay for Cell Cycle Arrest (AID 2282914). Conditions: high-content imaging, actives raise or lower the signal. An outline of the steps: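 Read-out is Hoechst-stained nuclear DNA content measured by automated fluorescence imaging (20x, six images per well), fitted in both directions relative to DMSO. Human HepG2 liver cells received 0.39–200 uM compound for 72 hr at 0.5% v/v DMSO.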

A short description of test [8]: APR_HepG2_CellLoss_72hr: Apredica 72-hour HepG2 Assay for Cell Loss (AID 2282915). Conditions: high-content imaging. The method in brief: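 HepG2 cells were exposed for 72 hr to compounds at 0.39–200 uM (ten concentrations, duplicate) in 0.5% v/v final DMSO. Nuclei were stained with Hoechst 33342 after 3.7% formaldehyde fixation, imaged at 20x, and counted; fits bidirectional versus DMSO.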

Test [9] is described as follows: APR_HepG2_P-H2AX_72hr: Apredica 72-hour HepG2 Assay for H2AX Phosphorylation (AID 2282916).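 Also: phospho-histone H2A.x immunostain intensity per cell marking DNA damage.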 The conditions noted are these: imaging, actives raise or lower the signal. An outline of the steps: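 Readout: phospho-H2A.x immunofluorescence (FITC secondary) plus Hoechst nuclear stain, high-content imaging at 20x, six fields/well. HepG2, 72 hr compound exposure, 0.39–200 uM, final DMSO 0.5% v/v. Gain or loss fitted relative to DMSO baseline.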

Test [10] in a line: APR_HepG2_MitoMembPot_72hr: Apredica 72-hour HepG2 Assay for Mitochondrial Membrane Potential (AID 2282917). Conditions: imaging, actives raise or lower the signal. The method in brief:
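HepG2 cells exposed 72 h to compounds at 0.39–200 uM (0.5% v/v DMSO, duplicates); MitoTracker Red CMXRos 250 nM loaded 30 min before 3.7% formaldehyde fixation, imaged by HCS fluorescence. Bidirectional fit versus DMSO.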

A short description of test [11]: APR_HepG2_MitoticArrest_72hr: Apredica 72-hour HepG2 Assay for Mitotic Arrest (AID 2282918). Conditions: high-content imaging, actives raise or lower the signal. An outline of the steps: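 Read-out is phospho-histone H3 immunofluorescence with Hoechst nuclear segmentation, imaged at 20x. Human HepG2 liver cells received ten concentrations (0.39–200 uM, final DMSO 0.5% v/v) for 72 hr before fixation. Gain or loss of signal was fitted relative to DMSO.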

Test [12] can be described thus: APR_HepG2_MicrotubuleCSK_72hr: Apredica 72-hour HepG2 Assay for Microtubule CSK Stabilty (AID 2282919). Conditions: HepG2 microtubule cytoskeleton, high-content imaging, actives raise or lower the signal. The method in brief: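 Ten-point dosing (0.39–200 uM, 0.5% DMSO) of HepG2 for 72 hr, with taxol as the cytoskeletal positive control. The cells were formaldehyde-fixed and then stained with alpha-tubulin/Cy5 and Hoechst. Imaging at 20x used a −2 um Z offset for tubulin.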

A short description of test [13]: APR_HepG2_P-H2AX_24hr: Apredica 24-hour HepG2 Assay for H2AX Phosphorylation (AID 2282920). The conditions noted are these: high-content imaging, actives raise or lower the signal. An outline of the steps: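 HepG2, 24 hr, cpd 0.39–200 uM (10 conc, duplicate), DMSO 0.5% v/v final. Fix 3.7% formaldehyde, Triton X-100 permeabilize, anti-phospho-H2A.x 1:200 + Hoechst 2 ug/mL. Imaged, bidirectional fit vs DMSO.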

Test [14] in a line: APR_HepG2_StressKinase_72hr: Apredica 72-hour HepG2 Assay for Stress Kinase (AID 2282921). Conditions: HepG2 stress kinase (phospho-c-Jun) imaging, actives raise or lower the signal. The method in brief:
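Phospho-c-Jun immunofluorescence measured by high-content imaging at 20x, six fields per well; bidirectional curve fitting against DMSO as baseline. Dosing: 0.39–200 uM, 72 h, 0.5% DMSO final.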

Test [15] in a line: APR_HepG2_StressKinase_24hr: Apredica 24-hour HepG2 Assay for Stress Kinase (AID 2282922). The conditions noted are these: HepG2 stress kinase (phospho-c-Jun) imaging, actives raise or lower the signal. An outline of the steps: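 After 24 hr compound treatment (up to 200 uM, final DMSO 0.5% v/v), HepG2 cells are fixed and multiplex-labeled; phospho-c-Jun intensity is captured by high-content fluorescence imaging and analyzed relative to DMSO.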

The nature of test [16]: APR_HepG2_MitoMass_72hr: Apredica 72-hour HepG2 Assay for Mitochondrial Mass (AID 2282924).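 Also: MitoTracker Red CMXRos stain intensity per cell imaged as mitochondrial mass.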 The conditions noted are these: high-content imaging, actives raise or lower the signal. The method in brief:
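Steps: treat HepG2 72 hr (0.39–200 uM, duplicate wells); load MitoTracker Red CMXRos, 250 nM, 30 min; fix with 3.7% formaldehyde, permeabilise with 0.5% Triton X-100; capture images, nuclei via Hoechst 33342; fit bidirectionally against DMSO.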

A short description of test [17]: APR_HepG2_NuclearSize_72hr: Apredica 72-hour HepG2 Assay for Nuclear Size (AID 2282925). The conditions noted are these: high-content imaging, actives raise or lower the signal. An outline of the steps:
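Compounds (0.39–200 uM, final DMSO 0.5%) were applied to HepG2 for 72 hr. Cells were then formaldehyde-fixed, permeabilized and labelled with Hoechst 33342. Nuclear diameter was quantified from six images per well.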

A short description of test [18]: APR_HepG2_p53Act_24hr: Apredica 24-hour HepG2 Assay for p53 Activation (AID 2282913).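 Also: p53 protein immunofluorescence averaged per cell in HepG2 with Hoechst nuclei.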 The conditions noted are these: high-content imaging, actives raise or lower the signal. The method in brief:
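Human HepG2 liver cells; 24 hr cpd treatment, 0.39–200 uM, 0.5% DMSO final. Fixed in 3.7% formaldehyde, permeabilized with 0.5% Triton X-100, stained with anti-p53/Cy5 plus Hoechst 33342. Six images per well at 20x; gain or loss vs DMSO.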

Test [19] can be described thus: APR_HepG2_p53Act_72hr: Apredica 72-hour HepG2 Assay for p53 Activation (AID 2282923).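 Also: average cellular p53 protein immunofluorescence intensity in HepG2 cells.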 The conditions noted are these: high-content imaging, actives raise or lower the signal. The method in brief: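 Readout: p53 immunofluorescence quantified by automated high-content imaging at 20x, six fields per well, nuclei located via Hoechst. Dosing ran 72 hr over ten concentrations from 0.39 to 200 uM; bidirectional curve fitting against DMSO baseline.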

A short description of test [20]: APR_HepG2_MitoMass_24hr: Apredica 24-hour HepG2 Assay for Mitochondrial Mass (AID 2282912). Conditions: high-content imaging, actives raise or lower the signal. The method in brief:
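HepG2, 24 hr dosing, 10 concentrations 0.39–200 uM in duplicate, DMSO 0.5% final. MitoTracker Red CMXRos 250 nM, 30 min pre-fix; 3.7% formaldehyde fix. Imaging-based fluorescence intensity; gain/loss fit vs DMSO baseline.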

As to `COP(=O)(OC)OC(Br)C(Cl)(Cl)Br` (centres undefined), the molecule was classed as inactive in [1], in test [2], in [6], in test [7], in test [9] and in test [10]. The call in test [11], in [12], in test [14], in test [16] and in test [17] was inactive. Besides, the half-maximal activity concentration (AC50) in test [3] was 45 µM (active); in test [4] it was 34.1 µM (active); in test [5] it was 34.2 µM (active); in test [8], 29.7 µM (active); in test [13], 33.4 µM (active); in test [15] it was 32.5 µM (active).
On to `CSC1=N[C@@](C)(c2ccccc2)C(=O)N1Nc1ccccc1`, for which the outcome in test [1], in test [2], in test [3], in test [5], in [6] and in test [18] was inactive. For the same molecule, the call in test [7], in test [9], in test [10], in [11], in test [13] and in [14] was inactive. Further, the molecule was classed as inactive in test [19], in [16] and in [17]. In addition, the concentration at half-maximal activity (AC50) was 43.3 µM (active) in [4], 12.2 µM (active) in [8] and 38.6 µM (active) in test [12].
On to `CSc1nc(NC(C)C)nc(NC(C)C)n1`, for which the molecule was classed as inactive in test [1], in test [2], in test [3], in test [4], in [5] and in test [6]. Moreover, the outcome in test [20], in test [18], in test [7], in test [8], in test [9] and in test [10] was inactive. The result in test [11], in [12], in test [13], in [14], in [15] and in [19] was inactive. Also, the molecule was called inactive in test [16] and in [17].
For the molecule `CC1(C(=O)Nc2ccc(O)c(Cl)c2Cl)CCCCC1`, the molecule was classed as inactive in [1], in [2], in test [3], in test [5], in [6] and in test [20]. The molecule was called inactive in [18], in test [7], in test [9], in [10], in test [11] and in test [13]. In addition, the result in test [14], in test [15], in test [19], in test [16] and in [17] was inactive. Besides, the concentration at half-maximal activity (AC50) was 94 µM (active) in [4], 71.2 µM (active) in test [8] and 91.7 µM (active) in test [12].
Regarding `CCCCOC(=O)[C@@H](C)Oc1ccc(Oc2ccc(C#N)cc2F)cc1`, the outcome in [2], in [3], in test [4], in test [5], in [6] and in [20] was inactive. Also, the outcome in test [18], in test [7], in test [9], in test [10], in [11] and in [12] was inactive. Further, the result in test [13], in test [14], in test [15], in test [19], in [16] and in test [17] was inactive. For the same molecule, the AC50 in test [8] was 99.2 µM (active).
As for `CNC(=O)ON=C(C)SC`, the result in test [1], in [2], in [3], in [4], in test [5] and in [6] was inactive. The result in test [20], in test [18], in test [7], in test [8], in test [9] and in test [10] was inactive. The outcome in [11], in test [12], in test [13], in test [14], in test [15] and in test [19] was inactive. Further, the outcome in [16] and in test [17] was inactive.

The values above are taken from PubChem BioAssay (EPA / NIEHS).
